# Assay results as given in the supplement of paper PMC9254222.
# Whole data set: some 1,100 compounds, median “Wnt reporter firefly/Renilla luciferase ratio relative to plate median” near 1.1, cut for the highest 2% near 1.6. What follows is part of a selection rich in the highest values, with near analogues and random picks from the rest.
# System: HEK293T (UBE3A T485A transfected, BAR Wnt reporter)
# Experiment: Wnt reporter firefly/Renilla luciferase ratio relative to plate median (fold (linear ratio)); higher = more Wnt/beta-catenin reporter activation
# Conditions: 24 h
# How it was run: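 Using Fugene 6, HEK293T cells in white 384-well plates (4500 cells/well; DMEM, 10% FBS, 37°C, 5% CO2) were transfected with a BAR firefly luciferase Wnt reporter, TK-Renilla and an expression plasmid. After four hours, robots dosed the chemicals at 0.01–100 uM, and a Dual-Glo luciferase readout followed 24 h later. Per-plate median-centred firefly/Renilla ratios gave Wnt activity, while per-plate median-centred raw Renilla signals gave cell health. Four biological replicates were averaged.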
Compound,Wnt reporter firefly/Renilla luciferase ratio (concentration: 0.1 uM),Wnt reporter firefly/Renilla luciferase ratio (concentration: 1 uM),Wnt reporter firefly/Renilla luciferase ratio (concentration: 10 uM),Wnt reporter firefly/Renilla luciferase ratio (concentration: 100 uM),Wnt reporter firefly/Renilla luciferase ratio (concentration: 0.01 uM)
Nc1nc2nc[nH]c2c(=S)[nH]1 [6-Thioguanine],1.31,1.03,,,
CCCN(CCC)c1c([N+](=O)[O-])cc(C(F)(F)F)c(N)c1[N+](=O)[O-] [Prodiamine],1.47,1.2,1.2,1.29,1.16
Sc1nc2ccccc2s1 [2-Mercaptobenzothiazole],1.39,1.62,1.3,1.69,
"CC(C)=CCCC(C)=CC=O [3,7-Dimethyl-2,6-octadienal]",1.11,1.26,1.03,1.09,
CCCCCCCCCC(=O)O [Decanoic acid],1.43,1.04,1.39,0.794,
O=C(O)c1cccnc1 [Nicotinic acid],1.02,1.17,0.874,1.27,
"CC(C)(C)c1cccc(C(C)(C)C)c1O [2,6-Di-tert-butylphenol]",1.12,1.01,1.3,1.72,
CCCCC(CC)COC(=O)CC(C(=O)OCC(CC)CCCC)S(=O)(=O)[O-].[Na+] (stereo not drawn) [Docusate sodium],0.824,1.14,0.946,0.789,
CCCC(=O)O [Butanoic acid],1.31,1,1.12,1.62,
CC(=O)[C@@]1(O)CC[C@H]2[C@@H]3CCC4=CC(=O)CC[C@]4(C)[C@H]3CC[C@@]21C [17alpha-Hydroxyprogesterone],1.06,1.02,1.03,0.475,
CC#C[C@]1(O)CC[C@H]2[C@@H]3CCC4=CC(=O)CCC4=C3[C@@H](c3ccc(N(C)C)cc3)C[C@@]21C [Mifepristone],0.957,0.893,0.624,0.0932,
CC[C@H](c1ccc(O)cc1)[C@@H](CC)c1ccc(O)cc1 [meso-Hexestrol],0.858,1.05,0.711,0.0535,
CCCCc1ccc2c(n1)[C@@H](c1ccc(OC)cc1C[C@H](C)C(=O)[O-])[C@H](C(=O)[O-])[C@H]2c1ccc2c(c1)OCO2.[Na+].[Na+],1.37,1.08,1.18,0.429,
"O=C(OCCCCCCOC(=O)c1ccccc1)c1ccccc1 [Hexane-1,6-diyl dibenzoate]",0.955,0.846,1.01,1.37,
Cc1cn([C@H]2C=C[C@@H](CO)O2)c(=O)[nH]c1=O [Stavudine],1.03,1.04,0.931,1.62,
CCOC(=O)COc1ccc2c(c1)CC(NCC(O)c1cccc(Cl)c1)CC2.Cl (stereo not drawn),1.06,1.18,1.15,1.19,
O=C(N[C@@H](c1ccccc1)[C@@H]1CCCCN1)c1cccc(C(F)(F)F)c1Cl,0.912,1.24,0.921,,
O=C(O)c1ccccc1C(=O)OCc1ccccc1 [Monobenzyl phthalate],1.1,0.986,1.31,1.16,
OCC1OC(n2cnc3c(NC4CCCC4)ncnc32)C(O)C1O (stereo not drawn) [N6-Cyclopentyl adenosine],1.15,1.06,1.05,1.18,1.31

Compound,Wnt reporter firefly/Renilla luciferase ratio (concentration: 0.1 uM),Wnt reporter firefly/Renilla luciferase ratio (concentration: 1 uM),Wnt reporter firefly/Renilla luciferase ratio (concentration: 10 uM),Wnt reporter firefly/Renilla luciferase ratio (concentration: 100 uM),Wnt reporter firefly/Renilla luciferase ratio (concentration: 0.01 uM)
CCCCC(CC)COC(=O)CCCCCCCC(=O)OCC(CC)CCCC (stereo not drawn) [Bis(2-ethylhexyl) nonanedioate],1.04,0.979,1.33,1.24,
CN1CCC(c2c(O)cc(O)c3c(=O)cc(-c4ccccc4Cl)oc23)C(O)C1 (stereo not drawn) [Flavopiridol],2,,,,1.17
Cc1cc2c(cc1C(F)(F)F)N(C(=O)Nc1ccc(Oc3cccnc3C)nc1)CC2.Cl,1.03,1.4,0.768,0.554,
CCNc1cccc(C)c1 [N-Ethyl-3-methylaniline],0.98,1.05,1.05,1.54,
"CC(C)(C)c1cc(O)c(C(C)(C)C)cc1O [2,5-Di-tert-butylbenzene-1,4-diol]",1.14,0.988,1.13,,
CC(C)=CCC/C(C)=C/CO [Geraniol],1.1,1.26,1.15,1.75,
CCCCC(CC)COC(=O)CCCCC(=O)OCc1ccccc1 (stereo not drawn) [Benzyloctyl adipate],0.909,1.03,1.13,1.12,
Cc1cn([C@H]2C[C@H](N=[N+]=[N-])[C@@H](CO)O2)c(=O)[nH]c1=O [3'-Azido-3'-deoxythymidine],1.15,1.04,1.15,1.07,
O=C(OC[C@H]1O[C@@H](OC(=O)c2cc(O)c(O)c(OC(=O)c3cc(O)c(O)c(O)c3)c2)[C@H](OC(=O)c2cc(O)c(O)c(OC(=O)c3cc(O)c(O)c(O)c3)c2)[C@@H](OC(=O)c2cc(O)c(O)c(OC(=O)c3cc(O)c(O)c(O)c3)c2)[C@@H]1OC(=O)c1cc(O)c(O)c(OC(=O)c2cc(O)c(O)c(O)c2)c1)c1cc(O)c(O)c(OC(=O)c2cc(O)c(O)c(O)c2)c1 [Tannic acid],0.923,1.19,1.38,,
C#C[C@]1(O)CC[C@H]2[C@@H]3CCC4=CC(=O)CC[C@@H]4[C@H]3CC[C@@]21CC [Norgestrel],0.82,1.09,1.07,1.36,
O=C(NO)C1(NS(=O)(=O)c2ccc(Oc3ccc(F)cc3)cc2)CCOCC1,1.18,0.992,0.736,0.244,
NC(=O)N1c2ccccc2C=Cc2ccccc21 [Carbamazepine],1.35,0.977,0.997,0.929,
CCCCCCC(C=O)=Cc1ccccc1 [2-Benzylideneoctanal],0.942,0.906,0.822,0.757,
CCN(Cc1c(F)cccc1Cl)c1c([N+](=O)[O-])cc(C(F)(F)F)cc1[N+](=O)[O-] [Flumetralin],1.65,1.11,0.843,0.851,1.23
CC(C(C)N1CC(=O)NC(=O)C1)N1CC(=O)NC(=O)C1 (stereo not drawn),1.88,1.23,1.33,1.53,1.31
O=C(O)C1(C(=O)Nc2ccc(Cl)cc2Cl)CC1 [Cyclanilide],1.6,1.16,1.53,0.874,1.46
CS(=O)(=O)O.Cc1cc(CCN2CCN(c3nsc4ccccc34)CC2)cc2c1NC(=O)CC2(C)C,0.776,0.735,0.407,,
CC(C)COC(=O)CCCCC(=O)OCC(C)C [Diisobutyl adipate],1.11,1.15,1.28,1.44,
CC(=O)O [Acetic acid],1.13,1.09,1.46,1.17,

Compound,Wnt reporter firefly/Renilla luciferase ratio (concentration: 0.1 uM),Wnt reporter firefly/Renilla luciferase ratio (concentration: 1 uM),Wnt reporter firefly/Renilla luciferase ratio (concentration: 10 uM),Wnt reporter firefly/Renilla luciferase ratio (concentration: 100 uM),Wnt reporter firefly/Renilla luciferase ratio (concentration: 0.01 uM)
Cc1ccccc1Cl [2-Chlorotoluene],0.964,0.931,1.37,1.44,
Cc1oc2c(NC(=O)c3c(Cl)cccc3Cl)cccc2c1C(C)(C)O,1.01,1.14,0.7,,
CCCCCCC(=O)OCC [Ethyl heptanoate],1.14,1.05,1.47,1.14,
Cc1[nH]nc2c1N=C(c1ccccc1Cl)c1cc([N+](=O)[O-])ccc1N2,1.21,1.72,104,89.3,
NS(=O)(=O)c1cc2c(cc1Cl)NCNS2(=O)=O [Hydrochlorothiazide],1.41,1.17,1.12,1.32,
COc1ccc2sc(C(=O)Nc3nnn[n-]3)c(OC(C)C)c2c1.[Na+],1.08,1.08,1.35,,
CN1C(=O)N(c2ccccc2Br)Cc2cnc(Nc3ccc4c(c3)OCC(CO)O4)nc21 (stereo not drawn),0.694,0.73,1.19,,
"Oc1ccc(C(c2ccc(O)cc2)C(Cl)(Cl)Cl)cc1 [2,2-Bis(4-hydroxyphenyl)-1,1,1-trichloroethane]",1.3,0.957,0.541,,1.02
Cl.Clc1cc(Cl)c2c(c1)N=C1CCCCCN1C2,0.996,1.26,1.13,0.303,
CCCCCC(=O)O [Hexanoic acid],1.02,0.926,1.05,1.27,
CCc1ccc(CCOc2ccc(CC3SC(=O)NC3=O)cc2)nc1.Cl (stereo not drawn) [Pioglitazone hydrochloride],0.94,0.896,0.903,1.1,
CS(=O)(=O)O.Cc1nccn1-c1ccc(Sc2cccc(C3(C(N)=O)CCOCC3)c2)cc1,1.01,0.73,0.387,0.282,
O=C([N-]S(=O)(=O)/C=C/c1ccccc1)c1ccc(F)cc1Cl.[Na+],1.15,1.07,0.657,0.3,
CCC(C)N(C)C(=O)c1cc2ccccc2c(-c2ccccc2Cl)n1 (stereo not drawn),0.925,1.31,1.03,0.292,
CCOC(N)=O [Urethane],1.05,0.955,1.11,1.3,
"CC(C)C(=O)OCC(C)(C)C(OC(=O)C(C)C)C(C)C (stereo not drawn) [2,2,4-Trimethyl-1,3-pentanediol diisobutyrate]",0.92,0.885,1.15,1.64,
CNC(=O)[C@H]1O[C@@H](n2cnc3c(NCc4cc(Cl)ccc4OCc4cc(C)no4)ncnc32)[C@H](O)[C@@H]1N,0.941,1.17,1.13,1.06,
CCCCOC(=O)[C@@H](C)Oc1ccc(Oc2ccc(C(F)(F)F)cn2)cc1 [Fluazifop-P-butyl],0.832,1.04,1.09,1.67,0.757
C#C[C@]1(O)CC[C@H]2[C@@H]3CCc4cc(O)ccc4[C@H]3CC[C@@]21C [17alpha-Ethinylestradiol],1.06,0.888,1.12,0.42,
